# Source: PubChem BioAssay AID1224862 (National Center for Advancing Translational Sciences (NCATS), 2016)
# Records with an inconclusive call do not appear. Entries that show only a call come without a potency. Active and inactive are the calls of the source. The call rests on the fitted dose curve; in most records, active means well fitted cell-killing curve with a large enough effect; inconclusive means small, poorly fitted or top-dose-only effect, or effect the other way; inactive means flat fitted curve, though single readings scatter.
# Assay: Compound cytotoxicity measured by an ATP content assay as a counter-screen for lead compounds in human astrocytoma cell line (SNB-19)
# Conditions: SNB-19 astrocytoma viability, ATP luminescence; series mostly up to 46.1 µM
# How it was run: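 SNB-19 cells, 250 per well, were treated with compounds for 6, 24 or 72 h after overnight seeding. The ATP detection reagent was added 1:1 and luminescence read after 10 min at room temperature, with the signal converted to percent inhibition of viability.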
row,SMILES,Potency
1,CCN1/C(=C/C=C/c2sc3ccccc3[n+]2CC)Sc2ccccc21,inactive
2,O=c1[nH]nc(Sc2ncc([N+](=O)[O-])s2)n1-c1ccc2c(c1)OCCO2,4.89 µM (active)
3,Cc1csc(NC(=O)c2sc3nc4c(c(C(F)(F)F)c3c2N)CCC4)n1,4.35 µM (active)
4,NC(N)=NN=C(/C=C/c1ccc([N+](=O)[O-])o1)/C=C/c1ccc([N+](=O)[O-])o1,17.3 µM (active)
5,CCOC1OC(=O)C[C@H]1NC(=O)[C@@H]1CCCN1C(=O)[C@@H](NC(=O)c1ccc(N)c(Cl)c1)C(C)(C)C (stereo not given in full),inactive
6,CCCCCCCCCCCC(=O)[O][Sn]([CH2]CCC)([CH2]CCC)[O]C(=O)CCCCCCCCCCC,inactive
7,Cc1ccc(C(=O)c2ccc(CC(=O)O)n2C)cc1,inactive
8,CNC1[C@H](O)C(O[C@@H]2C(O)C(O[C@H]3O[C@H]([C@@H](C)NC)CC[C@H]3N)[C@@H](N)C[C@H]2N)OC[C@]1(C)O (stereo not given in full),inactive
9,CC[C@@]1(O)C[C@H](O[C@H]2C[C@H](N(C)C)[C@H](O[C@H]3C[C@H](O)[C@H](O[C@H]4CCC(=O)[C@H](C)O4)[C@H](C)O3)[C@H](C)O2)c2c(cc3c(c2O)C(=O)c2c(O)cccc2C3=O)[C@@H]1C(=O)OC,inactive
10,NC(=O)c1cccc2[nH]c(-c3ccc([C@H]4CCCN4)cc3F)nc12,5.48 µM (active)
11,CCC(C(=O)O)c1ccc(N2Cc3ccccc3C2=O)cc1 (stereo not given),inactive
12,CC1(C)Cc2c(sc(NC(=S)NC(=O)c3ccccc3)c2C(=O)O)CO1,inactive
13,CC(C(=O)O)c1ccc(-c2ccccc2)c(F)c1 (stereo not given),inactive
14,O=C(/C=C/c1ccccc1)NCCO,inactive
15,Clc1ccccc1-c1nc(-c2ccncc2)no1,inactive
16,O=C1C[C@@H](c2ccc(O)cc2)Oc2cc(O)cc(O)c21,inactive
17,Cc1oncc1C(=O)Nc1ccc(C(F)(F)F)cc1,inactive
18,O=C(Nc1ncc([N+](=O)[O-])s1)c1cccs1,inactive

row,SMILES,Potency
1,O=C1c2ccccc2C(=O)c2c1ccc(O)c2O,inactive
2,Cc1cccc(C#Cc2ccccc2)n1,24.5 µM (active)
3,O=C(O)[C@H](CC(=O)N1C[C@@H]2CCCC[C@H]2C1)Cc1ccccc1,inactive
4,CS(=O)(=O)c1ccc(-c2cn3ccccc3n2)cc1,12.3 µM (active)
5,O=C(O)CCC(=O)c1ccc(-c2ccccc2)cc1,inactive
6,O=C(O)[C@@H](c1ccc(OCc2ccc3ccccc3n2)cc1)C1CCCC1,inactive
7,O=C(Oc1ccccc1)c1cccc(C(=O)Oc2ccccc2)c1,inactive
8,C=CCCCCCCCCC(=O)O,inactive
9,CC(=NNC(=S)N1CCC1)c1ccccn1,inactive
10,c1ccc(CCNc2nc(-c3ccccc3)cs2)cc1,inactive
11,CCN1CCC(n2cc(CNc3cc(Cl)c4ncc(C#N)c(Nc5ccc(F)c(Cl)c5)c4c3)nn2)CC1,inactive
12,O=c1oc2cc(O)ccc2s1,inactive
13,CC(C)(C)COc1ccc(-n2cc(C(=O)O)cn2)cc1C#N,inactive
14,CC1=C(CO)C(=O)O[C@@H]([C@@H](C)[C@H]2CC[C@H]3[C@@H]4C[C@H]5O[C@]56[C@@H](O)C=CC(=O)[C@]6(C)[C@@H]4CC[C@]23C)C1,inactive
15,CC(O)=C(C#N)C(=O)Nc1ccc(C(F)(F)F)cc1,8.69 µM (active)
16,COc1cc2nc(-c3ccc(N4CCN(C)CC4)cc3)nc(NCCN3CCOCC3)c2cc1OC,inactive
17,CN(C)CCCSc1ccccc1NC(=O)/C=C/c1ccccc1,inactive
